# Screening data (PubChem)
# D2 PAM-1: positively modulates the human D2 dopamine receptor allosterically; P14416; HEK293 T-REx D2, calcium flux, EC20 dopamine potentiation; potentiation, % at 10 µM; actives 0.34% (n = 340,000); AID 485347;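 active = potentiation over 3 SD above the plate norm, cut at about 30% in these data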; also: 0% is about no effect
# Target sequence (P14416 whole entry, looked up): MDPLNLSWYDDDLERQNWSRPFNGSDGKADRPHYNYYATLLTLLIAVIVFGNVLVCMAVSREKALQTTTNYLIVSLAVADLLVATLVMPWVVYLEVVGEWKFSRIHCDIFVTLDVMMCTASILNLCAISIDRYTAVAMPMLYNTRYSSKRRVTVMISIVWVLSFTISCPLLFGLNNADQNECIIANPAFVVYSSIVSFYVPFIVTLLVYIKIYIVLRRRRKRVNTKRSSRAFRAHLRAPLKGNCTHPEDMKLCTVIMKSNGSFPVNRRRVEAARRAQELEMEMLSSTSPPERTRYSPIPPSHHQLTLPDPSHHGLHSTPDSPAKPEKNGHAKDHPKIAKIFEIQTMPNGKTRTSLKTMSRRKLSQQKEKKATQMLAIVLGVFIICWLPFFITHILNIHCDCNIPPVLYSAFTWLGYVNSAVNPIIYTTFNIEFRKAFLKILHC
#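 Using a no-wash calcium dye in inducible, force-coupled HEK293 Trex cells expressing D2, we tracked fluorescence each second for 180 s after compound, then for 180 s after EC20 dopamine to detect augmented signalling.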
# D2 antag: antagonists of human D2 dopamine receptor; actives 2% (n = 340,000); AID 485344; HEK293 TREx D2 cells, calcium flux, dopamine EC80; inhibition, % at 10 µM; in the data active = inhibition above about 30%; inactive = below that, where a call was filed; also: 0% is about no effect
#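 Read-out: kinetic calcium fluorescence (1 cycle/s) in inducible HEK293 T-REx D2 cells after an EC80 dopamine addition that followed 180 s compound preincubation. Loss of the dopamine response indicates antagonism.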
# D2 ag-1: agonists of human D2 dopamine receptor (beta-arrestin) | P14416 | DiscoveRx PathHunter D2 beta-arrestin, luminescence, 90 min; 100% = 57 uM dopamine signal | activation, % (no concentration beside the values) | actives 0.084% (n = 360,000) | AID 624465; in the data active = activation above about 40%; inconclusive = between about 15% and that limit
#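 Agonist mode: compounds alone added to overnight-plated D2 PathHunter cells for 90 min at 37 C, with 57 uM final dopamine (EC100) defining full response. Beta-arrestin recruitment detected by chemiluminescent reagent, read after 1 h at ambient temperature.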
# D2 ag-2: activates the human D2 dopamine receptor. AID 485358. activation, % at 2 µM. actives 0.53% (n = 340,000). HEK293 T-REx D2 cells, calcium flux agonist mode;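 active = activation over 3 SD above normal in the single-dose calcium agonist read, cut at about 30% in these data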; also: 0% is about no effect
#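 Agonism is scored from calcium flux in a force-coupled, inducible HEK293 cell line expressing D2, read kinetically for 180 s after compound addition against dopamine controls.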
# D2 PAM-2: human D2 receptor positive allosteric modulation. P14416. DiscoveRx D2 beta-arrestin cells, luminescence, 90 min; 100% = 57 uM dopamine signal. potentiation, % (no concentration beside the values). actives 0.23% (n = 360,000). AID 624464; in the data active = potentiation above about 50%; inconclusive = mostly about 30% to 49%
#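 PathHunter D2 cells, attached overnight at 37 deg C, received compound in DMSO plus dopamine at EC20 (50 nM final) for 90 min at 37 deg C. Beta-arrestin recruitment was read as luminescence after 1 h with detection reagent at ambient temperature.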
# Numbers without * were called inactive; u = inconclusive; x = not tested or not shown. A selection: hits, their analogues and other compounds. The true share with any hit is near 2.4%.
SMILES,D2 PAM-1,D2 antag,D2 ag-1,D2 ag-2,D2 PAM-2
Cc1ccc(NC(=O)CN2CCN(C(=O)c3ccco3)CC2)cc1S(=O)(=O)N(C)C,x,x,45*,x,30
O=C(O)c1ccc(-c2ccc(/C=N/Nc3ccc([N+](=O)[O-])cc3)o2)cc1,-4,8,-6,54*,-5
COc1ccc(Nc2nc(N)nc(CSc3nc(C)cc(C)n3)n2)cc1,5,x,-4,x,3
CC(C)(CNC(=O)c1ccc(-c2ccccc2Cl)o1)N1CCOCC1,-5,40*,-4,-1,-20
Cc1ccc(-n2c(CNc3ccc(F)cc3)nnc2SCC(=O)NCc2ccco2)cc1,18,34*,-4,0,-10
O=C1CC(c2ccccc2)CN1C(=O)c1cccnc1 (stereo unspecified),4,2,-5,0,-8
CCCC12CN3CCN(CC(C3)/C1=N\NC(=O)c1ccc(F)cc1)C2,-2,1,6,2,-9
COc1cc2c(cc1OC)CN(C(=O)CN1C(=O)c3ccc([N+](=O)[O-])cc3C1=O)CC2,0,0,6,0,60*
Cc1ccc(-c2cc(C(=O)N(Cc3ccc(C(C)(C)C)cc3)Cc3ccco3)no2)cc1,13,x,x,-2,x
O=C(c1cccc(Br)c1)N1CCN(C(=O)N2CCOCC2)CC1,-5,19,-2,1,-22
O=C(C1CCN(c2ncnc3c2nc2n3CCCCC2)CC1)N1CCCCC1,-12,13,6,35*,-8
CC(C)(C)NC(=O)C1CC(=O)OC1(C)C (stereo unspecified),33*,-5,-1,0,8
Cc1cc(-c2ccc(C)c(S(=O)(=O)Nc3ccccn3)c2)on1,1,x,x,0,x
COc1ccc2oc(C(=O)OCC(=O)N3CCCCC3)c(C)c2c1,-1,31*,-4,-1,0
O=C(CN1CCN(c2ccc(F)cc2)CC1)N1N=CCC1c1ccccc1 (stereo unspecified),2,36*,1,0,-19
COc1cc(CN(C(=O)COc2ccc(Cl)cc2)c2ccccn2)cc(OC)c1OC,14,x,x,-1,x
Cc1cccc(NC(=S)NCCc2ccccc2)c1C,14,-5,-3,-3,-5
Cc1ccc(CN2CCC(C(=O)c3ccc(F)cc3)CC2)cc1,x,x,-7,x,-26
CS(=O)(=O)N1CCc2cc(C(=O)O)ccc21,31*,0,-1,-1,1
Cc1ccc(Oc2nc(-c3ccccc3)ncc2S(C)(=O)=O)cc1,9,9,-3,0,7
COc1ccc(-c2noc(-c3ccccc3C(=O)NCc3ccco3)n2)cc1OC,32*,-5,-2,0,-13
Cc1cccc(C(=O)NC(=S)NCc2ccccc2)c1,x,x,-6,x,-8
COc1ccc(NC(=O)CSc2nc3nc(C)c(Cc4ccccc4Cl)c(C)n3n2)cc1OC,1,x,x,x,x
COc1ccc(OCC(=O)Nc2c(C(=O)N(CCN(C)C)Cc3ccco3)oc3ccccc23)cc1,31*,-3,-4,1,-30
Cc1cc(C)cc(NC(=O)c2cccc(C(=O)Nc3cc(C)cc(C)c3)c2)c1,-16,x,x,0,x
SMILES,D2 PAM-1,D2 antag,D2 ag-1,D2 ag-2,D2 PAM-2
Cc1ccc(S(=O)(=O)Nc2ccc3c(c2)nc(CN2CCCC2)n3C)cc1,-12,72*,-3,2,-52
Cc1ccc2c(=O)c(C(=O)c3cccc(Cl)c3)cn(CC(=O)Nc3ccccc3C(F)(F)F)c2n1,3,x,x,-1,x
CC(C)c1ccc(Nc2c(-c3ccccn3)nc3ccccn23)cc1,-3,x,x,0,x
CCN(CC)S(=O)(=O)c1ccc(C(=O)OCn2nnc3ccccc3c2=O)cc1,75*,7,3,1,1
CC(OC(=O)c1ccc(-n2cnnn2)cc1)C(=O)Nc1ccccc1F (stereo unspecified),x,x,0,x,-5
CS(=O)(=O)NCCNC(=O)c1cc(OCC(F)(F)F)ccc1OCC(F)(F)F,-3,31*,-3,0,-1
Cc1ccnc(NC(NC(=O)C(C)C)(C(F)(F)F)C(F)(F)F)c1,4,32*,-2,0,-9
COC(=O)CCC(=O)OC1(C)C(=O)C2=CN(C(CO)CO)C(c3ccc(OC)cc3)=CC2=C(Br)C1=O (stereo unspecified),-10,30*,x,3,x
